PubChem BioAssay (EPA / NIEHS)
Results filed as inconclusive are left out. Calls of active or inactive are those of the source. How the source made its calls, unless noted: active means hit-call score of the fitted dose curve at least 0.9, where 1 is the maximum; inconclusive means response in the unintended direction; inactive means score below 0.9.

Experiments:
[1] = Tanguay_ZF_120hpf_SWIM_legacy: (Legacy) Oregon State University Tanguay Lab 120 Hour Post-fertilization zebrafish Assay for Swim Bladder Malformation (AID 2283654);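 further: swim bladder malformation in each larva scored yes or no under brightfield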
Outline: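 Scoring is binary for swim bladder defects at 120 hpf, by brightfield inspection of zebrafish larvae. Embryos were exposed singly from 6 hpf after pronase dechorionation, at 28C with 0.64% DMSO; mortality excluded scoring.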

[2] = Tanguay_ZF_120hpf_NC_legacy: (Legacy) Oregon State University Tanguay Lab 120 Hour Post-fertilization zebrafish Assay for Notochord and Tail Malformation (AID 2283656)
Outline: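 Binary notochord-distortion calls, made by brightfield inspection, form the read-out; activity is fitted in the positive direction against DMSO. Exposure ran statically from 6 to 120 hpf at 28C with 0.64% DMSO.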

[3] = read-out: Broad substrate specificity ATP-binding cassette transporter ABCG2 (Homo sapiens) (UniProt Q9UNQ0); assay: CLD_ABCG2_6hr: CellzDirect (CLD) Gene Expression Assay for ABC Transporter (ABCG2) at 6 hours (AID 2283660)
Outline: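 ABCG2 mRNA induction measured by qNPA chemiluminescence in human primary hepatocyte cultures, 6 h post-dose. Chemicals tested at several concentrations against a 0.2% DMSO vehicle; positive-direction fit relative to DMSO.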

[4] = read-out: xenobiotic metabolism (CYP1A1), CYP1A1 (gene 1543); assay: CLD_CYP1A1_6hr: CellzDirect (CLD) Gene Expression Assay for xenobiotic metabolism (CYP1A1) at 6 hours (AID 2283661);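 on AC50: potency for transcript induction above DMSO vehicle baseline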
Outline: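 Read-out 6 h post-dose: qNPA chemiluminescent quantitation of transcript induction against 0.2% DMSO. Cells were cultured primary human hepatocytes from two separate donor preparations; phase-contrast morphology annotated apparent cytotoxicity.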

[5] = system: Thyroperoxidase (TPO), gene 54314; assay: CCTE_Simmons_AUR_rTPO: CCTE's Amplex UltraRed Assay for Thyroperoxidase (TPO) Inhibition, Simmons Lab (AID 2283662);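 on AC50: potency for loss of signal meaning inhibition of peroxidase activity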
Outline: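 Rat thyroid microsomal TPO + 25 uM AUR in 200 mM K phosphate; cpd 5 nM–87.5 uM [final], 8 conc, 0.5% DMSO; 300 uM H2O2 starts rxn; 37C dark 30 min; endpoint FI 544/590 nm; n=3.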

[6] = read-out: solute carrier (SLC22A6), SLC22A6 (gene 9356); assay: LTEA_HepaRG_SLC22A6: Life Technologies and Expression Analysis (LTEA) Assay for solute carrier (SLC22A6) using HepaRG (AID 2283653; active means hit-call score of the fitted dose curve at least 0.9, where 1 is the maximum; inactive means score below 0.9); details: mRNA level, 48 h; actives raise or lower the signal
Outline: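 This endpoint tracks SLC22A6 mRNA induction or suppression in human HepaRG cultures after 48 h dosing, concentrations reaching 100 uM. Values derive from bidirectional fitting against DMSO controls.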

[7] = read-out: solute carrier (SLC10A1), SLC10A1 (gene 6554); assay: LTEA_HepaRG_SLC10A1: Life Technologies and Expression Analysis (LTEA) Assay for solute carrier (SLC10A1) using HepaRG (AID 2283657; active means hit-call score of the fitted dose curve at least 0.9, where 1 is the maximum; inactive means score below 0.9); details: mRNA level, 48 h; actives raise or lower the signal
Outline: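 SLC10A1 transcript measured by TaqMan qRT-PCR, housekeeping-normalised, after 48 h chemical treatment of human HepaRG cells. Eight concentrations (half-log, max 100 uM, 0.5% DMSO vehicle) in duplicate; fitted bidirectionally against DMSO baseline.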

[8] = read-out: matrix metalloproteinase-1 (MMP1), MMP1 (gene 4312); assay: LTEA_HepaRG_MMP1: Life Technologies and Expression Analysis (LTEA) Assay for matrix metalloproteinase-1 (MMP1) using HepaRG (AID 2283658; active means hit-call score of the fitted dose curve at least 0.9, where 1 is the maximum; inactive means score below 0.9); details: mRNA level, 48 h; actives raise or lower the signal
Outline: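 Bidirectional concentration-response fitting relative to 0.5% DMSO gives the endpoint, derived from MMP1 mRNA levels (qRT-PCR) in human HepaRG cells treated 48 h with chemicals up to 100 uM.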

[9] = Tanguay_ZF_120hpf_TRUN_legacy: (Legacy) Oregon State University Tanguay Lab 120 Hour Post-fertilization zebrafish Assay for Truncated Body (AID 2283655)
Outline: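 5D wild-type larvae; pronase dechorionation; static exposure 6→120 hpf, 28C; DMSO 0.64% final; 5uM trimethyltin chloride positive control. Readout: presence/absence of truncated body, analyzed relative to DMSO.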

[10] = read-out: ABC Transporter (ABCB1), ABCB1 (gene 5243); assay: CLD_ABCB1_6hr: CellzDirect (CLD) Gene Expression Assay for ABC Transporter (ABCB1) at 6 hours (AID 2283659);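 further: hits raise ABCB1 transcript above the DMSO vehicle baseline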
Outline: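 ABCB1 transcript measured by quantitative nuclease protection assay, chemiluminescent read-out, 6 h after dosing human hepatocyte cultures (0.2% DMSO vehicle, daily redosing). Activity fitted as increase over DMSO baseline; cytotoxicity flagged by phase-contrast morphology.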

Measured: AC50

Sequence of Broad substrate specificity ATP-binding cassette transporter ABCG2 (Homo sapiens) (Q9UNQ0 whole entry, looked up): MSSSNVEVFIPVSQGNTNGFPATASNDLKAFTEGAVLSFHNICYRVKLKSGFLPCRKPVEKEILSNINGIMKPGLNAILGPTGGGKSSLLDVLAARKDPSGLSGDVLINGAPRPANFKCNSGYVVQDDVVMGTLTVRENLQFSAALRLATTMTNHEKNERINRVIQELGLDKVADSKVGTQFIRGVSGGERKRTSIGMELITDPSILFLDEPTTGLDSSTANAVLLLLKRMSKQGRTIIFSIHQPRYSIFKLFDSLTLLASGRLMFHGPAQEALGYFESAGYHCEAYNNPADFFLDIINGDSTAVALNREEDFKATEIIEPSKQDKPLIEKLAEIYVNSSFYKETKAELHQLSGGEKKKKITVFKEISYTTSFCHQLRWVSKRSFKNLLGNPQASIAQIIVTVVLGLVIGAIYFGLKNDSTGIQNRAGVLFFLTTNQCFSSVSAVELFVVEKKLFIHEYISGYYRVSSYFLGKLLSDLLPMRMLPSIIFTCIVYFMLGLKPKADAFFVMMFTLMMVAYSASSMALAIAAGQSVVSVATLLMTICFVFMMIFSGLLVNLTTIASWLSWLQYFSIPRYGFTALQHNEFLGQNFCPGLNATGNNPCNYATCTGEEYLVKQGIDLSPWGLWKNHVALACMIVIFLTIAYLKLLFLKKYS

COc1cccc(C(=O)NN(C(=O)c2cc(C)cc(C)c2)C(C)(C)C)c1C
inactive: [1] | [2] | [3] | [4]

CCOP(=S)(OCC)Oc1ccc([N+](=O)[O-])cc1
active: [4] 3.67 µM | [5] 15.5 µM
inactive: [1] | [2]

CC(COc1ccc(Oc2ccccc2)cc1)Oc1ccccn1 (centres undefined)
active: [7] 27.9 µM
inactive: [6] | [2] | [8] | [3] | [4]

CC(Oc1cccc(Cl)c1)C(=O)O (centres undefined)
inactive: [9] | [2] | [10] | [3] | [4]

O=[N+]([O-])c1cc(C(F)(F)F)c(Cl)c([N+](=O)[O-])c1Nc1ncc(C(F)(F)F)cc1Cl
inactive: [9]

CCCCOC(=O)c1ccccc1C(=O)O
inactive: [1] | [9] | [3] | [4]

O=c1ccc(=O)[nH][nH]1
active: [2] 41.6 µM
inactive: [1] | [3] | [5]

CCc1cccc(CC)c1N(COC)C(=O)CCl
inactive: [6] | [1] | [2] | [7] | [8] | [3]

Cc1nn(-c2cc(NS(C)(=O)=O)c(Cl)cc2Cl)c(=O)n1C(F)F
inactive: [1] | [9] | [10] | [3] | [4]

CCOP(=O)(NC(C)C)Oc1ccc(SC)c(C)c1 (centres undefined)
inactive: [1] | [2] | [5]
active: [4] 2.72 µM

CCOP(=S)(Oc1cnc(C(C)(C)C)nc1)OC(C)C (centres undefined)
active: [7] 16.5 µM | [4] 2.24 µM | [5] 36.2 µM
not listed: [1] | [10]
inactive: all other assays above

CCOP(=S)(OCC)SCCSCC
inactive: [1] | [2] | [10] | [3]
active: [4] 4.01 µM

N#CSCSC#N
inactive: [1] | [2] | [3]
active: [5] 2.75 µM

Nc1c(Cl)cc([N+](=O)[O-])cc1Cl
inactive: [1] | [2] | [3]
active: [9] 34.7 µM | [4] 34.5 µM

COP(=O)(OC)C(O)C(Cl)(Cl)Cl (centres undefined)
inactive: [1] | [9] | [2] | [3]

CNC(=O)ON=C(C)SC
inactive: [1] | [2] | [3] | [4]

COc1cc(OC)nc(Sc2cccc(Cl)c2C(=O)O)n1
inactive: [9] | [2] | [10] | [3]

CCOP(=O)(OCC)Oc1cc(C)nc(C(C)C)n1
inactive: [1] | [2] | [3] | [4]

C=C(C)[C@H]1Cc2c(ccc3c2O[C@@H]2COc4cc(OC)c(OC)cc4[C@@H]2C3=O)O1
inactive: [1] | [2]
active: [5] 26.5 µM

CSc1nc(NC(C)C)nc(NC(C)C)n1
inactive: [6] | [2] | [8] | [3]
active: [7] 61.6 µM | [4] 3.97 µM

COP(=O)(NC(C)=O)SC (centres undefined)
active: [5] 31.8 µM
inactive: [1] | [3] | [4]

CC[C@H](C)[C@H]1O[C@]2(C=C[C@@H]1C)C[C@@H]1C[C@@H](C/C=C(\C)[C@@H](O[C@H]3C[C@H](OC)[C@@H](O[C@H]4C[C@H](OC)[C@@H](NC)[C@H](C)O4)[C@H](C)O3)[C@@H](C)/C=C/C=C3\CO[C@@H]4[C@H](O)C(C)=C[C@@H](C(=O)O1)[C@]34O)O2
inactive: [6] | [2] | [8]
active: [7] 5 µM | [3] 29.5 µM

CON=C(C(=O)OC)c1ccccc1CON=C(C)c1cccc(C(F)(F)F)c1
inactive: [1] | [2] | [3] | [4]

CC(C)[C@H](C(=O)O[C@H](C#N)c1cccc(Oc2ccccc2)c1)c1ccc(Cl)cc1
active: [1] 4.25 µM
inactive: [9] | [2] | [10] | [3] | [4]

CCc1cccc(C)c1N(C(=O)CCl)C(C)COC (centres undefined)
inactive: [1] | [9] | [2] | [3]

CCOC(=O)CC(SP(=O)(OC)OC)C(=O)OCC (centres undefined)
inactive: [6] | [2] | [8] | [4]
active: [7] 10.1 µM | [5] 29.2 µM

C#CC(C)(C)NC(=O)c1cc(Cl)cc(Cl)c1
inactive: [1] | [2] | [3] | [4]

CCCOCC(=Nc1ccc(Cl)cc1C(F)(F)F)n1ccnc1
inactive: [1] | [2] | [3] | [5]
active: [4] 1.9 µM

CNC(=O)Oc1cccc2c1OC(C)(C)O2
active: [4] 2.94 µM
not listed: [3] | [5] | [9]
inactive: all other assays above

CN(C)NC(=O)CCC(=O)O
inactive: [9] | [2] | [10] | [3]
